In PubChem BioAssay AID463173 (ICCB-Longwood Screening Facility, Harvard Medical School, 2010):
Hit rate of the full screen: of about 52,000 compounds, about 4,300 (8.3%) were called active. The sample holds actives, similar compounds and a random draw of the others, so the mix is not that of the screen. Values without a mark were called inactive. Cut-off read from the data, not from the text of the source: active = survival mostly below about 52% (no sharp cut-off); inactive = mostly above about 56%.

System: DeltatarO mutant
Assay: S. aureus survival, RN4220 and DeltatarO strains – OD600, teichoic acid synthesis inhibitors, primary screen (AID 463173)
Conditions: S. aureus RN4220 wild type/DeltatarO growth, OD600, 18 h, active compounds read low, screened at 18.75 µg/mL (by protocol)

SMILES	survival
Cc1cccc(C)c1Nc1c(-c2ccc(O)cc2)nc2sccn12	28% (active)
CCN(c1cccc(C)c1)S(=O)(=O)c1ccc2[nH]cc(C(=O)NCCCOC)c(=O)c2c1	67%
Cc1ccc(N2CC(NC(=O)c3ccccc3C(F)(F)F)CC2=O)cc1C (stereo not given)	55%
Cc1ccc2c(=O)cc(C(=O)Nc3ccc(S(=O)(=O)N4CCCCC4)cc3)oc2c1C	90%
Cc1cc(C)c2oc(-c3cccc(NC(=O)c4ccco4)c3)nc2c1	87%
CCOC(=O)c1cc(-c2ccccc2)n(CCC(=O)NCCc2ccc(C)cc2)c1C	71%
O=C(CSCc1ccc(F)cc1)N1CCN(c2ccccc2F)CC1	102%
CCOC(=O)c1c(Nc2cccc(C(=O)OC)c2)nnc(-c2ccccc2)c1-c1ccccc1	16% (active)
Cc1ccc(C)c(NC(c2ccccc2)c2nnc(-c3ccccc3F)o2)c1 (stereo not given)	4% (active)
COc1cccc(NC(=O)CN(C)S(=O)(=O)c2cccs2)c1	108%
COc1ccc(NS(=O)(=O)c2c(C)nc3scc(C)n3c2=O)cc1	90%
CCCCC(=O)Nc1cccc(-c2nc3ccccc3s2)c1	41% (active)
CC1CCC(Nc2ncnc3onc(-c4ccc(F)cc4)c23)CC1 (stereo not given)	82%
Cc1ccc(SCc2nc(-c3ccc(C(=O)NCc4ccccc4Cl)cc3)oc2C)cc1	84%
Cc1ccc(Nc2nc3ccccc3c3nncn23)cc1C	-4% (active)
Cc1ccc(-c2ccc(CCC(=O)O)n2-c2ccc(C)c(Cl)c2)cc1	42%
O=C(NCCCc1ccccc1)C1CCN(C(=O)N2CCOc3ccc(Cl)cc32)CC1	46% (active)
COc1ccc2c(c1)cc1c(=O)n(CC(=O)NC3CCCCC3)nc(C)n12	70%
Cc1nc2c(C(=O)NCc3ccccc3Cl)cnn2c(C)c1Cc1ccccc1	79%
O=C(COC(=O)c1ccccc1Cl)Nc1nccs1	94%
O=C(NCc1ccccc1Br)c1ccc2c(c1)nc1n2CCOC1	-1% (active)
Cc1ccc(CNC(=O)c2cc(S(=O)(=O)N3CCCCCC3)cn2C)cc1	74%
Cc1cccc(NC(=O)CN(C)S(=O)(=O)c2cnc[nH]2)c1C	97%
CC(=O)Nc1nonc1-c1nnc(SCc2ccc(Cl)cc2)n1C	42% (active)

SMILES	survival
CCOC(=O)c1cnc2c(Cl)cc(Cl)cc2c1Nc1cc(C(=O)O)ccc1C	60%
CCN1CCSc2ccc(C(=O)NCc3ccccc3Br)cc21	62%
CC(NC(=O)C1CCN(S(=O)(=O)Cc2ccccc2)CC1)c1ccccc1 (stereo not given)	68%
CCOC(=O)c1cnc2ccc(Br)cc2c1NCCN1CCOCC1	76%
CC1CCN(C(=O)c2cc3c(=O)n(C)c4ccccc4c3s2)CC1	88%
CCOc1ccc(CNC(=O)c2cnc3sc(N4CCOCC4)nn3c2=O)cc1	81%
CSc1nc(=O)c2c(n1C)NC(=O)CC2c1ccccc1OC(C)C (stereo not given)	46%
CCOC(=O)CSc1nc2cc(OC)c(OC)cc2c2nc(-c3ccccc3)nn12	59%
CCOc1ccc(NC(=O)c2c(NC(=O)c3cccs3)sc3c2CCC(C(C)(C)C)C3)cc1 (stereo not given)	67%
N#Cc1ccc(-c2cccnc2)n(CC(=O)N2CCOCC2)c1=O	106%
COc1ccccc1C(=O)Nc1c(C(=O)N(C)c2ccccc2)sc2nc(C)cc(C)c12	58%
CCc1ccccc1NS(=O)(=O)c1cc(Br)cc2c1N(C(=O)C1CC1)CC2	52% (active)
Cc1ccc(N(C)S(=O)(=O)c2ccc(-c3coc(C)n3)cc2)cc1	75%
COc1ccc(CNC(=O)C(=O)NCC(c2cccs2)S(=O)(=O)c2cccs2)cc1 (stereo not given)	89%
Cc1ccc(Nc2nc3ccc(C)cc3nc2-n2nc(C)cc2C)c(C)c1	81%
CC(C)Oc1ccccc1-c1nc(SCC(=O)c2ccc(F)cc2)n[nH]1	40% (active)
Cc1cccc(NC(=O)CN2C(=O)C3(SCC(=O)N3c3ccccc3)c3ccccc32)c1 (stereo not given)	123%
Cc1cccc(N2CCN(C(=O)C3CCN(S(=O)(=O)c4c(C)noc4C)CC3)CC2C)c1 (stereo not given)	100%
CCCCN(CC)c1ncnc2c1sc1nc(N3CCOCC3)c3c(c12)CCCC3	35% (active)
CC(C)(C)C1CCc2onc(C(=O)Nc3sc4c(c3C#N)CCCC4)c2C1 (stereo not given)	105%
CC1(C)OC(=O)C(=C2CCCCCN2)C(=O)O1	99%
CCn1c(=O)c2sccc2n2c(CCC(=O)Nc3ccc(OC)cc3OC)nnc12	82%
Cc1cc(O)c2c(C)c(CC(=O)NCc3ccccc3Cl)c(=O)oc2c1	62%
Cc1ccc(C2c3cccn3CCN2S(=O)(=O)c2ccc([N+](=O)[O-])cc2)cc1 (stereo not given)	99%

SMILES	survival
CCOc1ccc(-c2cn3c(n2)sc2cc(C(=O)NCCCc4ccccc4)ccc23)cc1	72%
O=C(Nc1cccc(C(F)(F)F)c1)C1CCN(S(=O)(=O)c2cccc3nsnc23)CC1	81%
COc1ccc(Cl)cc1NC(=O)CCc1c(C)nc2c(c1C)c(=O)n(C)c(=O)n2C	94%
O=C(Nc1ccc2oc(-c3cccnc3)nc2c1)c1ccc(-c2cccc(Cl)c2)o1	50%
CCOc1cccc(C2c3[nH]c4ccccc4c3CCN2C(=O)CCC2CCCC2)c1 (stereo not given)	78%
COc1cc(C(=O)N2CCC(c3nc4ccccc4s3)CC2)cc(OC)c1OC	74%
Cc1ccc(C)c(N2CCN(Cc3csc(C)c3C)CC2)c1	77%
c1ccc(-c2nc(N3CCCCC3)c3ccccc3n2)cc1	96%
CC(C)=CCC(C)(C)CNc1ccc(C)cc1	66%
Cc1ccc(Cl)cc1N1CCN(C(=O)C2CCN(Cc3nc(-c4ccc(Cl)cc4)oc3C)CC2)CC1	-9% (active)
COc1ccc(NC(=O)Cn2cc(C(=O)C3CCCCC3)c3ccccc32)cc1	71%
Cc1nnc(NC(=O)c2nc(S(=O)(=O)Cc3ccccc3)ncc2Cl)s1	48% (active)
COc1ccc(C(=O)N2CCC(C(=O)O)CC2)cc1	97%
COc1ccc(NC(=O)CC(C)S(=O)(=O)c2cc3c(cc2C)NC(=O)CO3)cc1OC (stereo not given)	88%
O=S(=O)(c1ccc(-c2cc(C(F)(F)F)on2)s1)N1CCN(c2ccccc2)CC1	75%
Cc1ccc(NC(=O)CSc2ncnc3c2sc2ccccc23)cc1C	113%
COC(=O)c1ccc(NC(=O)CC2C(=O)N(c3ccc(Cl)cc3)C(=O)N2Cc2cccs2)cc1 (stereo not given)	102%
COc1ccc(Cl)cc1C(=O)Nc1ccc2nc(Nc3cccc(Cl)c3)cc(C)c2c1	93%
COc1ccccc1-c1noc(-c2ccc(NCc3ccco3)c([N+](=O)[O-])c2)n1	97%
CC(C)c1nc2ccc(C(=O)NCc3ccc(F)cc3)cc2o1	78%
CC(=O)N1CCCc2cc(S(=O)(=O)NCc3cccc(C)c3)ccc21	78%
Cc1cccn2c(=O)c3cc(C(=O)NCc4ccccc4Cl)sc3nc12	62%
COc1cccc(/C=C/c2nc(C#N)c(NCCc3ccc(OC)c(OC)c3)o2)c1	41% (active)
Cc1cccc(N2CCN(S(=O)(=O)c3ccc(F)c(C(=O)Nc4cccc(Cl)c4C)c3)CC2C)c1 (stereo not given)	85%

SMILES	survival
Cc1ccccc1-c1nnc(CN2CCN(c3ccccn3)CC2)o1	120%
CCOC(=O)c1sc(NC(=O)C2c3ccccc3Oc3ccccc32)c(C(=O)OCC)c1C	124%
O=C(c1ccc2c(c1)N(Cc1ccccc1)C(=O)c1ccccc1S2(=O)=O)N1CCc2ccccc21	81%
Cc1ccc(-c2cc(C(=O)Oc3ccc(C#N)cc3)no2)cc1	97%
CCN(CC)C(=O)CSc1nc(-c2ccc(C)cc2)nc2c1Cc1c(CO)cnc(C)c1O2	39% (active)
Cc1ccc(C(=O)Nc2cccc(O)c2)cc1S(=O)(=O)N1CCCCCC1	79%
Cc1ccccc1Nc1c(-c2ccncc2)nc2ccc(Cl)cn12	118%
CCOC(=O)c1ccccc1NC(=O)Nc1cc2c(cc1N1CCCCC1)n(C)c(=O)n2C	76%
CSc1ncc(C(=O)NCc2cccc(C)c2)c(-c2ccccc2)n1	55%
CCOc1ccc(-c2cc(C(=O)NCc3ccc(C)cc3)c3ccccc3n2)cc1	87%
CC(C)c1ccc(NC(=O)C2CCN(C(=O)c3ccc(F)cc3)CC2)cc1	61%
CC(C)c1ccc(NC(=O)CCS(=O)(=O)c2ccc(Br)s2)cc1	114%
CCCCN(C)CCCNC(=O)c1cc(-c2ccc(Br)s2)nc2ccccc12	33%
O=[N+]([O-])c1ccc(C(c2sc3nc(-c4ccco4)nn3c2O)N2CCN(c3cccc(Cl)c3)CC2)cc1 (stereo not given)	47% (active)
COc1ccc(-c2nn3c(-c4ccc(OC)cc4)nnc3c3ccccc23)cc1	102%
COc1ccc(N2CCN(CNC(=O)c3ccccc3)CC2)cc1	95%
COc1cccc(CNC(=O)CSc2ncc3c(n2)-c2cc(Cl)ccc2N(C)S3(=O)=O)c1	92%
COC(=O)Cn1nc(C)c2c(C)n(-c3ccccc3)nc2c1=O	90%
CCOc1ccc(-n2c(=O)c3c(C)c(C)sc3n(CC(=O)NCCc3ccccc3)c2=O)cc1	84%
COc1cc(C2c3c(-c4ccccc4O)n[nH]c3C(=O)N2CCO)ccc1OCc1ccccc1 (stereo not given)	77%
Cc1cc(C)cc(NC(=O)c2oc3ccc4c(c3c2C)C(=O)CC(C)(C)O4)c1	89%
Cc1ccc(S(=O)(=O)CCC(=O)Nc2ccc(Br)cc2C)cc1	85%
CCc1ccc(NC(=O)Cn2c(=O)n(-c3cc(C)cc(C)c3)c(=O)c3oc4ccccc4c32)cc1	73%
